# Laboratory results reported in patent US20200172896, “EVOLUTION OF BIOACTIVE SEQUENCE-DEFINED SYNTHETIC POLYMERS USING DNA-TEMPLATED POLYMERIZATION” (President and Fellows of Harvard College, published 2020).
# Target: PCSK9 (Homo sapiens, UniProt Q8NBP7;Q8NBP7 Q8NBP7:31-152,Q8NBP7:153-692)
# Experiment: SPR; vs PCSK9-A5; salmon sperm DNA
# Conditions: tags: ACROBiosystems PC9-H5223; label: 5' dual biotin-iSp18; ssDNA; as PCSK9-A5 except codon 13 CAC unmodified [codon 13 CAC (nt 55-57) unmodified; other codons as PCSK9-A5 (including phenol at codon 9 TTT nt 43-45, cyclopentyl at codon 14 CTT nt 58-60)]
# Chain of PCSK9 (Q8NBP7 31-152, chain 1 of 2): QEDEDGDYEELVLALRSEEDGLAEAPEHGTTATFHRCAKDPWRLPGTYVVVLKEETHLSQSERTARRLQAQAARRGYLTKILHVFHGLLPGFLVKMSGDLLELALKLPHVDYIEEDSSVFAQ
# Chain of PCSK9 (Q8NBP7 153-692, chain 2 of 2): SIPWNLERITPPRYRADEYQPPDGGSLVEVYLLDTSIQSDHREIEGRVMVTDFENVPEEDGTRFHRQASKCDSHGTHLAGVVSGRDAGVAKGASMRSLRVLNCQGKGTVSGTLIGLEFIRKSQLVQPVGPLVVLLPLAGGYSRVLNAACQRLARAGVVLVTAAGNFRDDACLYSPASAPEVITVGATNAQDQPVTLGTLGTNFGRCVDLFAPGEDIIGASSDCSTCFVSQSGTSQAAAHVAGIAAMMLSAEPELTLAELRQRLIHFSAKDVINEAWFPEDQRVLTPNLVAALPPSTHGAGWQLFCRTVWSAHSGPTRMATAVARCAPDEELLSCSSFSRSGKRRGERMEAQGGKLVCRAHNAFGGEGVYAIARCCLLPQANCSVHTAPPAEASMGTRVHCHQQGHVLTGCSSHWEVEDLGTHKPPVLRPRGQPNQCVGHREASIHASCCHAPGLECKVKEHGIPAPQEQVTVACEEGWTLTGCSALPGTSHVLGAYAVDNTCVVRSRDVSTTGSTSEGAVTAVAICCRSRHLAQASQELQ
sequence,measurement,value
CGAATCAGATTGGACCAGCCACGTTACTGATTCTTCTACCGTTTTTGCCCCCGGCACCTTCTGGAGTCCAGATGTAGGTAG,binding signal,~2 fold reduction in affinity
